Shown are actives, neighbours in structure and some others; about 19% of the full set was active somewhere.
DT40 TDP1 no CPT: qHTS for Inhibitors of human tyrosyl-DNA phosphodiesterase 1 (TDP1): qHTS in cells in absence of CPT; 420,000 tested, 15% active; DT40 Tdp1-/- hTDP1 cells, no CPT, ATP luminescence, 48 h; AID 686978, 2013; Potency, µM (series often up to 46.2 µM), inactives show top-dose activity change, negative = growth inhibition, usual class: inhibitors; further: potency means the concentration at half of the fitted maximal effect; nearly all actives have a fitted effect of over 55% in size
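Luminescent ATP content (CellTiter-Glo) served as the growth readout. Knockout chicken DT40 cells expressing human TDP1 were exposed to compounds without camptothecin for a minimum 48 hr at 37 °C.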
HT1080-NT tox: kills 2HG-producing HT-1080-NT fibrosarcoma cells | HT-1080-NT fibrosarcoma viability, CellTiter-Glo ATP luminescence, 48 h | Potency, µM (series often up to 46.1 µM), for the others: at the highest dose activity, negative = less viability, hits mostly cytotoxic | 360,000 tested, 1.6% active | AID 686970;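 further: NT is the 2HG producing partner of a matched IDH1 knockdown line; potency means the concentration at half of the fitted maximal effect; 0% = DMSO-treated cells and -100% = media-only wells without cells; nearly all actives have a fitted effect of over 55% in size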
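Compounds were tested in concentration-response format on HT-1080-NT cells for 48 hours at 37 degrees C. Cell viability came from CellTiter-Glo luminescence; curves were classified by r2, response magnitude and activity.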
HT1080 IDH1KD tx: toxicity to HT-1080 IDH1 knockdown cells (counter line). HT-1080 IDH1 knockdown viability, ATP luminescence, 48 h. Potency, µM (series often up to 46.1 µM), for inactives: at the top dose activity, negative = toxicity, usual class: cytotoxic. 360,000 tested, 2% active. AID 686971;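 further: potency means the concentration at half of the fitted maximal effect; 0% = DMSO wells and -100% = cell-free medium wells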
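Knockdown cells (IDH1KD HT-1080) received compounds 2 h after plating at 750 cells/well and were kept 48 h at 37 °C in 5% FBS RPMI. A CellTiter-Glo luminescence read gave % activity for curve fitting.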
IL-1B inflam inh: inflammasome signaling inhibition, IL-1 beta readout. activity change, % at 57.5 µM. THP-1 LPS/ATP IL-1B secretion, AlphaLISA, 16 h; stronger effect = lower value. 360,000 tested, 4.7% active. AID 743279; in the data active means activity change below about -50%; inconclusive means mostly about -30% to -49%
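THP-1 cells pretreated 1 hr with compounds (up to 57.5 uM final), then stimulated with LPS (250 ng/mL final) plus ATP (1.25 mM final); secreted IL-1B measured by AlphaLISA after 16 hr, decreased signal indicating inhibition.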
DT40 TDP1 CPT: growth inhibition of DT40 Tdp1-/-;hTDP1 cells with camptothecin (screen for TDP1 inhibitors); AID 686979; Potency, µM (highest dose often 46.2 µM), for inactives: at the highest dose activity change, negative = growth inhibition, actives largely listed as inhibitors; chicken DT40 Tdp1-/-;hTDP1 cells + 20 nM CPT, ATP luminescence, 48 h; 420,000 tested, 12% active; further: potency means the concentration at half of the fitted maximal effect; nearly all actives have a fitted effect of over 55% in size
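Cell growth measured by CellTiter-Glo luminescence after a minimum 48 h, 37 C compound exposure with 20 nM CPT in Tdp1-knockout DT40 cells stably expressing hTDP1, seeded 400/well; qHTS titration format.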
uPA surface inh: inhibitors of cell surface uPA generation; cell surface uPA generation assay, qHTS; Potency, µM (series often up to 38.3 µM), inactives show top-dose activity change, negative = inhibition, hits mostly inhibitors; 330,000 tested, 0.31% active; active means well fitted inhibition curve with a large enough effect; inconclusive means small, poorly fitted or top-dose-only effect; inactive means no such curve, though single readings can be large or run the other way; tested in mouse RAW 264.7 cells; further: potency means the concentration at half of the fitted maximal effect; nearly all actives have a fitted effect of over 55% in size
Active calls of the source: *; i = inactive; ? = inconclusive; nt = not tested or not shown; [ ] = another dose, or the depositor's remark. Unless noted, the call rests on the fitted dose curve; in most records, active means well fitted curve in the direction sought with a large enough effect; inconclusive means small, poorly fitted or top-dose-only effect, or another doubt; inactive means no such curve, though single readings can be large; an effect the other way counts as inactive or inconclusive. Unless noted, on the % scale 0 is the no-effect control and ±100 the full control effect.

SMILES | DT40 TDP1 no CPT | HT1080-NT tox | HT1080 IDH1KD tx | IL-1B inflam inh | DT40 TDP1 CPT | uPA surface inh
Cc1cc(C(=O)Nc2cccc(-c3nc(CNC(=O)c4cc5ccccc5[nH]4)c(C)o3)c2)c(C)o1 | -13.2% | nt | nt | nt | 24.2% | nt
CCOP(=O)(OCC)C(NC(=O)c1cccs1)c1ccccc1 (centres undefined) | 5.3% | -4.8% | -0.7% | 36.0 | 5.0% | 4.0%
CCn1cc(C(=O)N2CCN(c3cccc(C)c3C)CC2)c2cc(OC)c(OC)cc2c1=O | 20.6µM* | nt | nt | nt | 20.6µM* | nt
O=C(NC(=S)NNC(=O)c1ccccc1O)c1cccc([N+](=O)[O-])c1 | 23.1µM* | -13.0% | 1.4% | 6.5 | 23.1µM* | 4.2%
COc1ccc(-c2noc(-c3ccc(C)cc3Cl)n2)cc1OC | -4.8% | nt | nt | nt | -11.0% | nt
CCOc1ccc(Nc2oc(/C=C/c3cccc(OC)c3)nc2C#N)cc1 | 23.1µM* | nt | nt | nt | ? | nt
FC(F)(F)c1ccccc1-c1cc(NCc2cccnc2)ncn1 | 23.9% | nt | nt | nt | 9.0% | nt
Cc1onc(-c2ccccc2)c1C(=O)Nc1ncc([N+](=O)[O-])s1 | 20.6µM* | ? | ? | -66.8* | 23.1µM* | -6.2%
CCN(CC)CCCn1c2c(c(SCC(=O)Nc3ccc(OC(F)(F)F)cc3)nc1=O)CCC2 | ? | -13.7% | -16.0% | -68.8* | ? | -3.0%
COc1ccc(-n2c(=O)c3c4c(sc3n(Cc3ccc(C)cc3C)c2=O)CCC4)c(OC)c1 | ? | nt | nt | nt | 18.4µM* | nt
CSc1ccc(/C=C/C(=O)OCC(=O)c2ccc[nH]2)cc1 | -3.7% | 2.9% | 8.8% | 9.0 | -19.1% | 6.2%
CCCCCn1c(C(Cc2ccccc2)NC(=O)COC)nc2ccccc21 (centres undefined) | 25.9µM* | 7.2% | -9.9% | 7.6 | 18.4µM* | -4.4%
Cc1cc(Nc2cccc(C(F)(F)F)c2)nc2ccc(NC(=O)c3cccnc3)cc12 | 2.31µM* | nt | nt | nt | 4.11µM* | nt
C=CCC(=O)N(CC)CC1CCCN(CCc2cccc(F)c2)C1 (centres undefined) | 15.5% | 3.0% | -2.1% | 15.5 | -0.1% | 17.2%
CCOC(=O)C1CCN(c2cc3c(cc2NC(=O)c2cc(OC)ccc2Br)n(C)c(=O)n3C)CC1 | 11.6µM* | 8.6% | 14.4% | 0.0 | 16.4µM* | -49.3%
O=C(Nc1ccc(Cc2nc3ccccc3s2)cc1)c1ccncc1 | 11.6µM* | -26.7% | -24.5% | 0.0 | ? | -3.2%
CCOc1ccc2nc(NC(=O)C3CCCO3)sc2c1 (centres undefined) | -6.3% | 1.1% | 0.9% | ? | -26.5% | -2.7%
CN(Cc1ccc(C(C)(C)C)cc1)C(=O)C1CCN(C(=O)Nc2ccccc2)CC1 | 23.1µM* | -18.9% | -24.1% | -60.5* | ? | -3.8%
CCCCCCCCCCCC(=O)NC(C(=O)OCC)C(O)c1cccc([N+](=O)[O-])c1 (centres undefined) | 23.1µM* | ? | ? | -79.4* | 16.4µM* | -7.2%
COc1cc2c(cc1OC)CN(CC(=O)Nc1cccc([N+](=O)[O-])c1)CC2 | 16.4µM* | -9.2% | -10.1% | -19.4 | ? | -3.5%
CCCn1c2ccccc2c2cnn(CC(=O)N(Cc3ccccc3)C(C)C)c(=O)c21 | 18.4µM* | nt | nt | nt | 23.1µM* | nt
CCN1C(=O)C(=O)N(CC(=O)N2CCC(C)Sc3ccccc32)C1=O (centres undefined) | -1.6% | 0.4%[9.24 µM] | 5.4% | -2.3 | -12.8% | -5.5%
CCS(=O)(=O)Nc1cc(-c2nc3cccnc3s2)ccc1C | 25.9µM* | -18.4% | -11.2% | 16.9 | ? | -28.8%
Cc1nnc(N2CCC(C(=O)N3CCCCC3)CC2)c2nn(-c3ccccc3)c(C)c12 | ? | nt | nt | nt | -25.7% | nt
CCOc1ccc(C(=O)Nc2ccc3oc(-c4ccc(Br)cc4)nc3c2)cc1 | 9.8% | nt | nt | nt | ? | nt
SMILES | DT40 TDP1 no CPT | HT1080-NT tox | HT1080 IDH1KD tx | IL-1B inflam inh | DT40 TDP1 CPT | uPA surface inh
CCOc1ccc(Nc2nc(N3CCCC3)nc(N3CCN(c4ccc(OC)cc4)CC3)n2)cc1 | 16.4µM* | 23.5% | 15.5% | -0.5 | ? | -4.2%
Cc1ccccc1NC(=S)C1=C(O)c2sccc2N(C)S1(=O)=O | ? | 26.0% | 17.2% | 35.1 | ? | -0.4%
Cc1onc(-c2ccccc2Cl)c1C(=O)N1CCN(C/C=C/c2ccccc2)CC1 | 10µM* | 8.7% | -26.4% | -51.9* | ? | -0.4%
O=C(O)c1ccc2c(c1)nnn2C1CCCCC1 | -10.9% | -1.9% | -0.7% | 0.0 | -10.8% | 2.3%
Cc1cc(C)cc(Nc2cc(C)nc3nc(-c4ccco4)nn23)c1 | 9.2µM* | nt | nt | nt | 16.4µM* | nt
O=C(O)C(C=C(Cl)Cl)N1CCOCC1 (centres undefined) | -6.8% | 2.9% | -4.0% | 1.1 | -2.3% | 1.2%
COc1cccc(C(=O)Nc2cc3c(cc2N2CCCC2)n(C)c(=O)n3C)c1 | ? | 6.4% | -2.2% | 5.0 | ? | -1.8%
O=[N+]([O-])c1nccn1C1C=CC(O)C(CO)O1 (centres undefined) | 2.5% | 0.0% | 1.7% | nt | -6.8% | nt
Cc1cn2c(=O)cc(COC(=O)c3cccc(NC(=O)C(C)Oc4ccccc4)c3)nc2s1 (centres undefined) | -20.1% | nt | nt | nt | -7.0% | nt
Cn1c(=O)c(-c2ccc(Cl)cc2)nc2cnc(Oc3cccc(Cl)c3)nc21 | -11.2% | nt | nt | nt | -21.5% | nt
N#Cc1ccc(C(=O)Nc2ccc(Cl)c(-c3nc4cc(Cl)ccc4o3)c2)c(F)c1 | 18.4µM* | nt | nt | nt | 23.1µM* | nt
COc1cc(C(=O)Nc2nnc(C3CC3)s2)ccc1OCc1c(C)noc1C | -0.6% | 9.1% | 14.5% | -20.7 | -1.6% | 5.2%
CCOc1ccccc1OCC(=O)Nc1nnc(C)s1 | -10.2% | -21.3% | -3.7% | -58.3* | -5.4% | 15.1%
Cc1ccc(Nc2c([N+](=O)[O-])c(=O)n(C)c3ccccc23)cc1C | ? | ? | ? | 1.5 | ? | nt
CC(OC(=O)c1nn(C)c(=O)c2ccccc12)C(=O)Nc1ccc(S(N)(=O)=O)cc1 (centres undefined) | -2.1% | 1.4% | -1.7% | 12.3 | 9.3% | -0.5%
COc1ccccc1Cc1c(-c2ccc(OC)c(OC)c2)nc2c3ccccc3ccn12 | 23.1µM* | ? | ? | -20.9 | ? | nt
c1ccc(CCCNCCCn2cnc3c(OCc4ccccc4)ncnc32)cc1 | 11.6µM* | -22.6% | ? | -85.7* | 10.3µM* | ?

Screening results (PubChem)
